About 83,000 compounds went through this panel and 20% of them were active in at least one assay; those are over-represented in the sample as a whole.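 Plates (96-well) were seeded with cells, treated with compound at one concentration, and incubated for 48 hours before percent growth was determined.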 Values without a mark were called inactive. Active and inactive are the calls of the source.
The molecules below were run on OVCAR-3 ovarian (assay: NCI-60 one-dose screen, 48 h (100 = growth as untreated, 0 = no growth, -100 = all killed)). Conditions: 10 µM.
Method: Growth inhibition of the OVCAR-3 human tumor cell line is measured as a screen for anti-cancer activity. Cells are grown in 96 well plates and exposed to the test compound for 48 hours. Compounds are tested at a single concentration, which is 10^-5 M for most compounds. The reported endpoint is percent growth (GI% or GIPRCNT), where numbers from 0 - 100% represent growth inhibition, and numbers from -100% - 0 represent cell death. For example, a value of 40 represents 60% growth inhibition. A value of 0 means no net growth occurred over the course of the experiment. A value of -40 indicates 40% of cells at the beginning of the experiment died by the end of the experiment. A value of -100 means all cells are dead at the end of the experiment.
NCI-60 Human Tumor Cell Lines Screen was performed using the standard one-dose NCI protocol, which is described in more detail at https://dtp.cancer.gov/discovery_development/nci-60/default.htm.
Compounds with GIPRCNT values below 10 were considered active. Activity score was based on GIPRCNT using the following formula: […]
Score is 0 for GIPRCNT values of 100 or above, 50 for GIPRCNT values of 0, and 100 for GIPRCNT values of -100.

| Structure (SMILES) | growth |
| --- | --- |
| O=C(/C=C/c1ccc(Cl)cc1Cl)c1nc2ccccc2n1Cc1ccc(F)cc1 | 31.7% |
| COc1ccc(/C=C/C(=O)c2nc3ccccc3n2Cc2ccc(Br)cc2)cc1 | 60% |
| O=C([Se]C1C=CCCC1)c1ccc(C(=O)[Se]C2C=CCCC2)s1 (stereo not given) | -92.4% (active) |
| COCCOCCOCCOc1ccc(-n2cc(-c3ccc(O[C@H]4O[C@@H]5OC6(C)CC[C@H]7[C@H](C)CC[C@@H]([C@H]4C)[C@@]57OO6)cc3)nn2)cc1 | 46% |
| CC(=C\C(=O)Oc1ccc2c3c1OC1C(O)CCC4(O)C(C2)N(CC2CCC2)CCC314)/C=C1\CCCc2ccccc21 (stereo not given) | 77.2% |
| CC1=C(C=O)C2=C(C)C3(CC3)[C@@](C)(O)C(=O)C2=C1 | -9.94% (active) |
| Cc1c2oc3c(C)ccc(C(=O)N[C@@H]4C(=O)N[C@H](C(C)C)C(=O)N5CCC[C@H]5C(=O)N(C)CC(=O)N(C)[C@@H](C(C)C)C(=O)OC4C)c3nc-2c(C(=O)N[C@@H]2C(=O)N[C@H](C(C)C)C(=O)N3CC(=O)C[C@H]3C(=O)N(C)CC(=O)N(C)[C@@H](C(C)C)C(=O)OC2C)c(N)c1=O (stereo not given in full) | 6.77% (active) |
| CC1=C(CCC=O)C2=C(C)C3(CC3)[C@@](C)(O)C(=O)C2=C1 | -77.6% (active) |
| C[C@H]1[C@@H](Oc2ccc(-c3cn(-c4ccnc5cc(Cl)ccc45)nn3)cc2)O[C@@H]2OC3(C)CC[C@H]4[C@H](C)CC[C@@H]1[C@@]24OO3 | 32.7% |
| CCOP(=O)(OCC)C(NC(C)=O)C(=O)SCCN (stereo not given) | 147% |
| CCOP(=O)(CC(F)(F)C(F)(F)F)OCC | -61.5% (active) |
| CC12OOC(C)(OO1)C2CCC(=O)NCCCNc1ccnc2cc(Cl)ccc12 (stereo not given) | -49.6% (active) |
| CCC[Se]C(=O)c1ccc(C(=O)[Se]CCC)s1 | -47.6% (active) |
| C[C@H]1[C@H](OC(=O)CCC(=O)N(CCCc2cn(-c3ccc([N+](=O)[O-])cc3)nn2)CCNc2ccnc3cc(Cl)ccc23)O[C@@H]2OC3(C)CC[C@H]4[C@H](C)CC[C@@H]1[C@@]24OO3 | 40.8% |
| C#CCCCN(CCNc1ccnc2cc(Cl)ccc12)C(=O)CCC(=O)O[C@@H]1O[C@@H]2OC3(C)CC[C@H]4[C@H](C)CC[C@@H]([C@H]1C)[C@@]24OO3 | 25.7% |
| C[C@H]1[C@H](OC(=O)CCC(=O)N(CCCc2cn(-c3ccc(CN4CCOCC4)cc3)nn2)CCNc2ccnc3cc(Cl)ccc23)O[C@@H]2OC3(C)CC[C@H]4[C@H](C)CC[C@@H]1[C@@]24OO3 | 38.3% |
| COc1ccc2cc([C@H](C)C(=O)[Se]CCC#N)ccc2c1 | -61% (active) |
| O=C(/C=C/c1ccc(Br)cc1)c1nc2ccccc2n1Cc1ccc(Br)cc1 | -46.9% (active) |
| Cc1ccc2[nH]c(=S)n(-c3ccc(F)cc3)c(=O)c2c1 | 114% |
| CC[C@@]12CC(C(=O)OC)=C3Nc4cc5c(cc4[C@@]34CCN(C[C@H]3O[C@H]31)[C@@H]24)[C@@H]1[C@H](O5)[C@@H](O)[C@@]2(CC)CC(C(=O)OC)=C3Nc4cc(OC)ccc4[C@@]34CCN1[C@@H]24 | 7.91% (active) |

| Structure (SMILES) | growth |
| --- | --- |
| CC1=C(COCCOC(=O)c2ccc(S(=O)(=O)F)cc2)C2=C(C)C3(CC3)[C@@](C)(O)C(=O)C2=C1 | 9.3% (active) |
| CCOC(=O)C1=C(Nc2ccccc2)C(=O)OC12C(=O)Nc1ccccc12 (stereo not given) | 104% |
| O=C(/C=C/c1cccc(Br)c1)c1nc2ccccc2n1Cc1ccc(Br)cc1 | -51.5% (active) |
| C[C@H]1[C@@H](CC(=O)N[C@@H](Cc2coc3ccccc23)B(O)O)O[C@@H]2OC3(C)CC[C@H]4[C@H](C)CC[C@@H]1[C@@]24OO3 | -14.9% (active) |
| O=C(/C=C/c1ccc(Cl)cc1Cl)c1nc2ccccc2n1Cc1ccc(Br)cc1 | 68.4% |
| C#CC[Se]C(=O)c1ccc2n[se]nc2c1 | 46.2% |
| O=C(/C=C/c1ccccc1Cl)c1nc2ccccc2n1Cc1ccc(F)cc1 | -50.8% (active) |
| CC[C@]12C=CCN3CC[C@@]4(c5ccc(OC)cc5N(C)[C@H]4[C@@](O)(C(=O)OC)[C@@H]1OC(=O)CCC[P+](C1CCCCC1)(C1CCCCC1)C1CCCCC1)[C@@H]32 | -48.6% (active) |
| CC12OOC(C)(OO1)C2CCC(=O)NCCNc1ccnc2cc(Cl)ccc12 (stereo not given) | 97.3% |
| COC(=O)c1ccc(-n2cc(CCCN(CCNc3ccnc4cc(Cl)ccc34)C(=O)CCC(=O)O[C@@H]3O[C@@H]4OC5(C)CC[C@H]6[C@H](C)CC[C@@H]([C@H]3C)[C@@]46OO5)nn2)cc1 | 43.4% |
| COC(=O)CCn1c(-c2ccc(-n3cc(-c4ccc(O[C@H]5O[C@@H]6OC7(C)CC[C@H]8[C@H](C)CC[C@@H]([C@H]5C)[C@@]68OO7)cc4)nn3)cc2)nc2ccccc21 | 20.4% |
| CC[C@]12C=CCN3CC[C@@]4(c5ccc(OC)cc5N(C)[C@H]4[C@@](O)(C(=O)OC)[C@@H]1OC(=O)CCC[P+](c1ccc(F)cc1)(c1ccc(F)cc1)c1ccc(F)cc1)[C@@H]32 | 21.1% |
| O=C(/C=C/c1ccco1)c1nc2ccccc2n1Cc1ccc(F)cc1 | 46.3% |
| CN(C)CCc1cn(C2CCC2)c2cccc(O)c12 | 93.6% |
| CC[C@]12C=CCN3CC[C@@]4(c5ccc(OC)cc5N(C)[C@H]4[C@@](O)(C(=O)OC)[C@@H]1OC(=O)CCC[P+](c1ccc(C)cc1)(c1ccc(C)cc1)c1ccc(C)cc1)[C@@H]32 | -61.9% (active) |
| C=CC[Se]C(=O)c1cncc(C(=O)[Se]CC=C)c1 | -89.5% (active) |
| O=C(/C=C/c1ccco1)c1nc2ccccc2n1Cc1ccc(Br)cc1 | 22% |
| O=C(/C=C/c1ccccc1)c1nc2ccccc2n1Cc1ccc(F)cc1 | -47.5% (active) |
| COC(=O)C[C@](O)(CCCC(C)C)C(=O)O[C@H]1C(OC)=C[C@@]23CCCN2CCc2cc4c(cc2[C@@H]13)OCO4 | -31% (active) |
| COc1cc2cc(C(=O)N3C[C@@H](CCl)c4c3cc(OC(=O)N3CCN(C)[C@@H]5CSSC[C@H]53)c3ccccc43)[nH]c2c(OC)c1OC | -9.08% (active) |
